Sampled rows, rich in hits. Any-hit rate of the full collection: about 9.4%.
SARS PLP yeast = blocks SARS-CoV papain-like protease in a yeast assay | hit rate 0.19% among 330,000 | Potency, µM (doses to about 32.9 µM), for the others: at the highest dose activity, positive = growth rescue, usual class: activators | S. cerevisiae expressing SARS-CoV PLpro, growth rescue | AID 485353; calls by dose curve; note: 0% is about no effect; nearly all actives have a fitted effect of over 55% in size
Pf growth 48h = inhibits P. falciparum growth in the first generation, 48 h; P. falciparum luciferase growth in erythrocytes, 48 h; Potency, µM (top dose mostly 28.7 µM), for the others: at the top dose activity change, negative = inhibition, usual class: inhibitors; hit rate 5.9% among 310,000; note: % is set by controls: 0 for no effect and ±100 for the full control effect
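Growth was read as firefly luciferase luminescence after a 48 h, 37 C, 5% CO2 exposure of compounds to reporter-bearing P. falciparum cultures (0.1% parasitemia, 2% hematocrit final) in Albumax-supplemented RPMI 1640.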
AMA1 RON2 block = disrupts binding of P. falciparum AMA1 to RON2; hit rate 0.2% among 360,000; AlphaScreen AMA1-biotinylated RON2 peptide binding; Potency, µM (titrated, usually from 58.2 µM), without a hit: top-dose activity change, negative = inhibition, most hits filed as inhibitors;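 note: 0% = vehicle wells and -100% = peptide control; nearly all actives have a fitted effect of over 45% in size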
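AMA1 (3D7) with his tag at 25 nM final met compounds first, then biotinylated RON2 peptide at 25 nM; detection used donor plus acceptor beads, 10 µg/mL apiece, read by AlphaScreen after 30 min at room temperature.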
Pf growth 96h = P. falciparum growth inhibition at 96 hours. P. falciparum luciferase reporter growth, 96 h. Potency, µM (highest dose often 28.7 µM), inactives show top-dose activity change, negative = inhibition, actives largely listed as inhibitors. hit rate 6.9% among 320,000; note: % is set by controls: 0 for no effect and ±100 for the full control effect
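Two-generation exposure (96 h) targets delayed-death phenotype. Reporter parasites carrying integrated firefly luciferase, in red cells at 2% hematocrit and 0.05% parasitemia final, kept at 37 C, 5% CO2; luminescence loss indicates inhibition.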
Active calls of the source: *; [ ] = dose if it differs, or a comment. Unless noted, calls come from the whole dose curve; as a rule, active = well fitted curve in the direction sought with a large enough effect; inconclusive = small, poorly fitted or top-dose-only effect, or another doubt; inactive = no such curve, though single readings can be large; an effect the other way counts as inactive or inconclusive. Potency is the fitted concentration of half-maximal effect.

What do the screens show for `Clc1ccc(-c2nnc(-c3ccccc3)c(N3CCSCC3)n2)cc1`?
SARS PLP yeast: 1.1%; Pf growth 48h: -5.1%; AMA1 RON2 block: -4.7%; Pf growth 96h: inconclusive

How did COC(=O)C1=C(c2cccc(OCc3ccccc3)c2)C[C@@H]2CC[C@H]1N2C(=O)NCc1ccc(N(C)C)cc1 do in these assays?
SARS PLP yeast: 3.9%; Pf growth 48h: 8.28µM*; AMA1 RON2 block: 11.2µM*; Pf growth 96h: inconclusive

What do the screens show for `Cc1ccc(C(=O)n2ncn(C)c2=S)cc1`?
SARS PLP yeast: -0.5%; Pf growth 48h: 0.0%; AMA1 RON2 block: -0.3%; Pf growth 96h: 11.2%

Results for CCN1CCN(c2cc(C)c3cc(NC(=S)NCCN(C)C)ccc3n2)CC1 ?
SARS PLP yeast: -0.9%; Pf growth 48h: inconclusive; AMA1 RON2 block: 8.4%; Pf growth 96h: 70.0%

How did CCNC(=S)NCc1ccc(Cl)cc1 do in these assays?
AMA1 RON2 block: -12.0%

Results for Cc1nc(CSc2nnc(Nc3cccc(C)c3C)s2)cs1 ?
SARS PLP yeast: -7.3%; Pf growth 48h: inconclusive; AMA1 RON2 block: -0.2%; Pf growth 96h: 7.38µM*

What do the screens show for `Cc1ccc2c(c1)C=CC(C#N)N2C(=O)c1ccccc1` (stereo not drawn)?
SARS PLP yeast: 11.2µM*; Pf growth 48h: -15.9%; AMA1 RON2 block: -1.1%; Pf growth 96h: -25.5%

Results for CC(=O)c1c(C)[nH]c(C(=O)CSc2nnc(-c3ccco3)n2Cc2ccccc2)c1C ?
SARS PLP yeast: -8.5%; Pf growth 48h: inconclusive; AMA1 RON2 block: -3.8%; Pf growth 96h: 0.0586µM*

Results for CCCCC(=O)OCc1nc2ccccc2s1 ?
SARS PLP yeast: 2.1%; Pf growth 48h: 394.7%; AMA1 RON2 block: 3.4%; Pf growth 96h: 76.3%

How did CCOc1ccc(N(CC(=O)NCc2cccnc2)S(=O)(=O)c2ccc(F)cc2)cc1 do in these assays?
SARS PLP yeast: 1.9%; Pf growth 48h: -15.2%; AMA1 RON2 block: 19.0%; Pf growth 96h: 31.1%

Results for O=C(Nc1ccccc1F)Nc1ccccc1N1CCCCC1 ?
SARS PLP yeast: -2.0%; Pf growth 48h: inconclusive; AMA1 RON2 block: -19.5%; Pf growth 96h: inconclusive

Results for Nc1ccc(Oc2cccc(Oc3ccc(N)cc3)c2)cc1 ?
SARS PLP yeast: -7.1%; Pf growth 48h: 7.3%; AMA1 RON2 block: 31.6µM*; Pf growth 96h: -29.9%

What do the screens show for `O=C(NCc1ccccc1)NC1(C(=O)N2CCN(c3ccccc3)CC2)CCCCC1`?
SARS PLP yeast: -6.1%; Pf growth 48h: inconclusive; AMA1 RON2 block: -8.6%; Pf growth 96h: 0.0%

What do the screens show for `Cc1cccc(N2CCN(c3nc4nonc4nc3N3CCSCC3)CC2)n1`?
SARS PLP yeast: -4.3%; Pf growth 48h: inconclusive; AMA1 RON2 block: -0.2%; Pf growth 96h: -5.1%

Results for CCN(CC)Cc1c[nH]c2c(C(=O)OC)cccc12 ?
SARS PLP yeast: 11.3%; Pf growth 48h: -0.3%; AMA1 RON2 block: 12.9%; Pf growth 96h: 2.62µM*

How did COC(=O)c1ccc2c(c1O)C(=O)c1ccccc1C2=O do in these assays?
SARS PLP yeast: -11.9%; AMA1 RON2 block: -24.5%; Pf growth 96h: 4.15µM*

Results for Cc1ccc(C)c(N2CCN(C(=O)Nc3ccc4c(c3)N(C)C(=O)CS4)CC2)c1 ?
SARS PLP yeast: -9.3%; Pf growth 48h: inconclusive; AMA1 RON2 block: -21.4%; Pf growth 96h: 34.9%

Results for CCOC(=O)[C@H]1O[C@@H]1C(=O)N[C@@H](CC(C)C)C(=O)NCCC(C)C ?
SARS PLP yeast: -3.7%; AMA1 RON2 block: 0.0%

How did CC(C)Cn1c(=O)c2c(nc3n2CCCN3Cc2ccccc2)n(C)c1=O do in these assays?
SARS PLP yeast: 0.5%; Pf growth 48h: 10.4µM*; AMA1 RON2 block: -5.6%; Pf growth 96h: 11.7µM*

How did O=C(NCCc1ccccn1)C1CCCN(S(=O)(=O)Cc2ccccc2)C1 (stereo not drawn) do in these assays?
SARS PLP yeast: -7.5%; AMA1 RON2 block: 26.7%; Pf growth 96h: 3.7µM*

Results for Cc1cc(C(=O)N/N=C2\CC(=O)c3ccccc32)c(C)n1-c1ccc(F)cc1 ?
SARS PLP yeast: -0.6%; Pf growth 48h: 4.65µM*; AMA1 RON2 block: 86.2%; Pf growth 96h: 2.33µM*

What do the screens show for `C=CCS(=O)(=O)N1CCCC(N(C)CCc2ccc(OC)c(OC)c2)C1` (stereo not drawn)?
SARS PLP yeast: -5.1%; Pf growth 48h: inconclusive; AMA1 RON2 block: -0.3%; Pf growth 96h: 5.22µM*

What do the screens show for `COc1ccccc1-c1cc(C(=O)N/N=C/c2cccs2)c2ccccc2n1`?
SARS PLP yeast: -15.6%; AMA1 RON2 block: 5.3%; Pf growth 96h: 4.15µM*

What do the screens show for `CCc1ccc(NC(=O)c2ccc(-n3cncn3)c([N+](=O)[O-])c2)cc1`?
Pf growth 48h: 11.7µM*; AMA1 RON2 block: -16.3%; Pf growth 96h: inconclusive

Results for N#C/C(=C(/O)CCl)c1nc2ccccc2[nH]1 ?
SARS PLP yeast: -1.6%; Pf growth 48h: inconclusive; AMA1 RON2 block: 62.8%; Pf growth 96h: 10.4µM*

Results for Cc1nccn1Cc1ccc(Cl)nc1 ?
SARS PLP yeast: 0.7%; Pf growth 48h: 10.4µM*; AMA1 RON2 block: -23.5%; Pf growth 96h: inconclusive

How did CCCOc1ccc(CCC(=O)N/N=C/c2ccncc2)cc1 do in these assays?
SARS PLP yeast: -1.6%; Pf growth 48h: -27.9%; AMA1 RON2 block: 107.7%; Pf growth 96h: -21.4%

How did COc1ccc(C)cc1S(=O)(=O)N(C)CC(=O)NC1CCCCC1 do in these assays?
SARS PLP yeast: -8.9%; Pf growth 48h: 5.2%; AMA1 RON2 block: -2.6%

Results for CC(C)Cn1c(N)c(C(=O)COC(=O)c2cc(-c3ccccc3)nc3ccccc23)c(=O)n(C)c1=O ?
SARS PLP yeast: 0.9%; Pf growth 48h: inconclusive; AMA1 RON2 block: 5.4%; Pf growth 96h: 11.7µM*

Results for CC1CCc2sc3nc(NCc4ccco4)n4ncnc4c3c2C1 (stereo not drawn) ?
SARS PLP yeast: -23.4%; AMA1 RON2 block: -7.2%; Pf growth 96h: inconclusive

How did COc1ccccc1NC(=O)c1c(Nc2ccccc2C)sc(C(=O)Nc2cccc(Cl)c2)c1N do in these assays?
SARS PLP yeast: -15.3%; Pf growth 48h: inconclusive; AMA1 RON2 block: 4.2%; Pf growth 96h: 10.4µM*

How did CC(O)(c1ccc(F)c(F)c1)c1nc(-c2cc3ccccc3o2)cs1 (stereo not drawn) do in these assays?
AMA1 RON2 block: 2.0%

How did Cc1ccc(/C=C2/NC(=O)N(Cc3ccccc3F)C2=O)o1 do in these assays?
SARS PLP yeast: -39.2%; Pf growth 48h: -1.7%; AMA1 RON2 block: -3.4%; Pf growth 96h: inconclusive

What do the screens show for `N#C/C(=C\c1ccccc1Br)C(=O)NC1CC1`?
SARS PLP yeast: 0.8%; Pf growth 48h: -17.7%; AMA1 RON2 block: -7.6%; Pf growth 96h: 1.47µM*

Bioassay records deposited in PubChem BioAssay by National Center for Advancing Translational Sciences (NCATS).
